Screens: PubChem, National Center for Advancing Translational Sciences (NCATS)
This is a sample that favours compounds with a hit; in the whole collection about 12% have one here.
AMA1-RON2 inh: AMA1-RON2 (P. falciparum) interaction inhibition; AlphaScreen AMA1-biotinylated RON2 peptide binding; Potency, µM (top dose mostly 58.2 µM), usual class: inhibitors; 360,000 tested, 0.2% active; also: nearly all actives have a fitted effect of over 45% in size
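AMA1 (3D7) with his tag at 25 nM final met compounds first, then biotinylated RON2 peptide at 25 nM; detection used donor plus acceptor beads, 10 µg/mL apiece, read by AlphaScreen after 30 min at room temperature.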
HCV inh: HCV inhibition; Huh7.5.1 HCVcc-Cre infection, luciferase reporter, 44 h; AID 651820; Potency, µM (top dose mostly 41.8 µM), actives largely listed as inhibitors; 340,000 tested, 3.4% active
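Infectious HCVcc-Cre (~0.5 moi) was added to cells just after compound, with cells seeded 4 h earlier at 1,000 per well. Luciferase activity after 44 h culture reported infection; substrate was incubated 15 min at room temperature before reading.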
NS1 inh: inhibitors of influenza NS1 protein function. Potency, µM (doses to about 46.1 µM). 270,000 tested, 0.4% active. AID 2326; calls by dose curve; also: actives are rising curves; nearly all actives have a fitted effect of over 50% in size
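OD600 was taken as the measure of yeast growth restored by compound in an NS1-expressing S. cerevisiae strain. Cells had been washed out of glucose medium and diluted 1:100 into galactose -URA medium, pH 6.0.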
Pf growth 48h: P. falciparum growth inhibition at 48 hours (one generation); 310,000 tested, 5.9% active; P. falciparum luciferase growth in erythrocytes, 48 h; Potency, µM (top dose mostly 28.7 µM), most hits filed as inhibitors
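First compound was added to culture medium, then infected red cells at 0.1% parasitemia and 2% hematocrit (final). After incubation at 37 C under 5% CO2, luciferase detection reagent was dispensed and light output recorded.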
Pf growth 96h: inhibits malaria parasite growth, 96 h | Potency, µM (highest dose often 28.7 µM), most hits filed as inhibitors | AID 504834 | 320,000 tested, 6.9% active | P. falciparum luciferase reporter growth, 96 h
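96 h incubation, 37 C, 5% CO2, of luciferase-reporter P. falciparum-infected RBCs (2% hematocrit, 0.05% parasitemia final) with test compounds; endpoint luminescence.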
SARS PLP yeast: SARS-CoV PLP inhibition in yeast; S. cerevisiae expressing SARS-CoV PLpro, growth rescue; Potency, µM (series often up to 32.9 µM), most hits filed as activators; 330,000 tested, 0.19% active; AID 485353; calls by dose curve; also: nearly all actives have a fitted effect of over 55% in size
Numbers stand for hits; i = inactive; ? = inconclusive; nt = not tested or not shown; [ ] = dose if it differs, or a comment. Unless noted, calls follow the shape of the dose curve; as a rule, active = well fitted curve in the direction sought with a large enough effect; inconclusive = small, poorly fitted or top-dose-only effect, or another doubt; inactive = no such curve, though single readings can be large; an effect the other way counts as inactive or inconclusive.

SMILES	AMA1-RON2 inh	HCV inh	NS1 inh	Pf growth 48h	Pf growth 96h	SARS PLP yeast
CC(=O)N1CCN(C(=O)COC(=O)c2ccc(S(C)(=O)=O)cc2)CC1	i	i	nt	nt	nt	i
COc1cc(C2NC(=O)NC(C)=C2C(=O)OC2CCCCC2)cc(Cl)c1O (stereo unspecified)	i	i	i	i	i	i
CC1CN(C(=O)CNC(=O)Cc2cccc3ccccc23)CC(C)O1 (stereo unspecified)	i	i	nt	i	i	i
Cc1c(CCOC(=O)c2cc([N+](=O)[O-])cc([N+](=O)[O-])c2)sc[n+]1CC(=O)c1ccc(Br)cc1	i	10µM	nt	?	?	i
Cn1c(SCC(=O)NC2CCCCC2)nnc1-c1cccc(N)c1	i	i	i	i	4.1µM	i
COc1ccc2c(c1OC)CN1CCc3cc4c(cc3[C@H]1C2)OCO4	i	11µM	nt	3.7µM	0.72µM	i
COc1ccc(-c2cc([C@H]3[C@@H]4C=CCC[C@@]4(C)C(=O)N3Cc3ccccc3)ccc2F)cc1	i	i	i	?	?	i
COc1ccc2c(c1)C(=O)N(c1ccccc1OC)C(=O)C2(C)C	i	i	i	nt	i	i
CSc1ncccc1C(=O)Nc1cccc(S(=O)(=O)N2CCCCC2)c1	i	?	nt	11.7µM	10.4µM	i
COC(=O)c1cccc(NC(=O)c2cc3sccc3n2C)c1	i	14µM	i	i	i	i
COc1ccccc1-n1c(SCC(=O)Nc2cc(C)on2)nc2c(c1=O)SCC2	i	i	nt	?	?	i
COc1cc(NC(=O)C2CC(c3c(F)cccc3Cl)=NO2)c(OC)cc1Cl (stereo unspecified)	i	?	i	i	10µM	i
CN(c1ccccc1)S(=O)(=O)c1cccc(NC(=O)c2ccc(Cl)c([N+](=O)[O-])c2)c1	i[11.6 µM]	11.2µM	nt	nt	nt	nt
O=C(COC(=O)CCc1nc2ccccc2c(=O)[nH]1)Nc1ccccc1OC(F)F	i	i	nt	i	i	i
O=C(Nc1ccccc1)c1cn(CCBr)cn1	i	i	nt	nt	nt	nt
CC(C)CC(=O)C1CCCN(C(=O)c2ccc3oc(Cc4ccccc4)nc3c2)C1 (stereo unspecified)	i	22µM	i	i	i	i
CCOC(=O)COc1ccc2c(C)c(CCN(CC)CC)c(=O)oc2c1Cl	nt	nt	nt	i	?	nt
Cc1nn(C)c(C)c1S(=O)(=O)N(CC(=O)Nc1ccccn1)c1ccc(C(C)C)cc1	i	?	i	i	?	i
COc1cc(C2Nc3ccc4ccccc4c3C3=C2C(=O)CC(C)(C)C3)ccc1OCC(=O)O (stereo unspecified)	i	i	?	?	0.928µM	i
CC(=O)Oc1ccccc1N(C(C)=O)S(=O)(=O)c1ccc2ccccc2c1	i	i	i	i	2.3µM	i
Cc1cccc(NC(=O)COc2coc(CN3CCc4ccccc4C3)cc2=O)c1	i	i	nt	8.3µM	?	i
Cn1c(=O)c([N+](=O)[O-])c(-n2cnc3ccccc32)c2ccccc21	i	?	i	i	i	i
CCOC(=O)c1ccc(NS(=O)(=O)c2c(N)n(C)c(=O)n(C)c2=O)cc1	i	10µM	nt	nt	nt	nt
CCOC(=O)c1c(NC(=O)CN2CCN(C(=O)c3ccco3)CC2)sc(C)c1C	i	nt	i	?	i	i
COc1ccc(Oc2nc(-c3ccncc3)nc3ccccc23)cc1	i	?	i	?	?	i
SMILES	AMA1-RON2 inh	HCV inh	NS1 inh	Pf growth 48h	Pf growth 96h	SARS PLP yeast
Cc1ccc(-n2c(O)c(/C=N/N3CCCCC3c3cccnc3)c(=O)[nH]c2=S)cc1 (stereo unspecified)	i	i	i	i	?	i
NC(=S)N/N=C/c1ncc(C(F)(F)F)cc1Cl	i	5.6µM	i	1.5µM	3.3µM	i
Cc1ccccc1C(=O)c1cccn1CC(=O)N1CCCCC1	i	i	i	i	i	i
CC(C)(C)c1ccc(NC(=O)COC(=O)c2ccc(NS(=O)(=O)c3ccc(F)c(F)c3)cc2)cc1	i	i	?	i	i	i
CN(CCc1ccccc1)C(=O)c1ccc(NC(=O)Cc2ccc(NC(=O)C3CCCN(S(=O)(=O)c4cccc([N+](=O)[O-])c4)C3)cc2)cc1 (stereo unspecified)	i	?	nt	nt	nt	nt
Cc1cccc(Cn2nc(C(C)(C)C)cc2C(=O)Nc2ccc(F)cc2)c1	i	?	i	10µM	9.3µM	i
C=CCN=C1N[C@@H](c2ccc(Br)cc2)C(C(=O)OC)=C(C)N1Cc1ccccc1	nt	nt	i	?	?	i
Cc1ccc(Cn2cc(CCC(=O)O)c3ccccc32)cc1	i	i	i	nt	4.7µM	i
O=C(Nc1ccc2c(c1)CCCN2C(=O)c1cccs1)c1ccccc1	i	32µM	i	i	i	i
CCc1nc2ccc(C(=O)NCCC(C)C)cn2c1N(CC)CCN(C)C	i	nt	nt	nt	nt	nt
COc1ccc(NC(=O)/C(C#N)=C/c2cccnc2)c(OC)c1	i	i	i	i	1.04µM	i
Cc1ccc(OCc2cc(C(=O)N(C)Cc3cnc4ccccn34)no2)cc1C	i	11µM	i	i	?	i
COCc1c(C(=O)OCC(=O)N2c3ccccc3CC2C)oc2ccccc12 (stereo unspecified)	i	i	i	i	i	i
O=C(NC(=S)NCCCN1CCOCC1)c1cccc2ccccc12	i	i	nt	?	6.6µM	i
CC1CCN(C(=O)CCl)CC1	i	i	i	5.2µM	5.9µM	?
CC(C)CCC(O)(c1ccccc1)C(CN1CCOCC1)c1ccccc1 (stereo unspecified)	i	?	i	2.94µM	i	i
COc1cccc(Cl)c1NC(=O)N1CCN(c2cc(C)nc3ccccc23)CC1	i	10µM	i	?	?	i
Cc1ccccc1C(=O)NC(=S)Nc1ccccc1N1CCCC1	i	?	i	?	i	i
COc1ccc(S(=O)(=O)N2CCCCC2)cc1NC(=O)c1cccc(S(=O)(=O)N2CC(C)OC(C)C2)c1 (stereo unspecified)	i	i	nt	nt	nt	nt
COc1ccc(NC(=O)c2[nH]c(C)c(C(C)=O)c2C)cc1S(=O)(=O)N1CCOCC1	i	?	i	i	i	i
CCC(C)(C)NC(=O)CN(C(=O)CNS(=O)(=O)c1ccc(C)cc1)c1ccc2c(c1)OCCO2	i	i	i	6.6µM	nt	i
CCOC(=O)C1(Cc2cccc(F)c2)CCN(C(=O)c2cscn2)CC1	i	i	i	i	?	i
CCN(CC)c1ccc(N=Cc2c(O)n(CCc3ccc(OC)c(OC)c3)c(=O)[nH]c2=O)cc1	i[2.32 µM]	i	i	7.4µM	10µM	i
CCOc1ccc(C(=O)O[C@H]2[C@H](Cc3ccccc3)NS(=O)(=O)[C@H]3C[C@@H]4C=C[C@]23O4)cc1	i	?	nt	2.1µM	4.7µM	i
CCOc1ccc(NC(=O)CCn2c(=O)[nH]c3ccsc3c2=O)cc1	i	i	i	nt	7.4µM	i
COc1ccc(NC(=O)COC(=O)c2cc([N+](=O)[O-])ccc2N2CCOCC2)cc1	i	?	i	i	i	i
